The source made the active and inactive calls. The calls were made as follows: active = hit-call score of the fitted dose curve at least 0.9, where 1 is the maximum; inactive = score below 0.9.
Tested on: not listed separately
Assay: ATG_CRE_CIS: Attagene CIS-FACTORIAL HepG2 Assay for human cAMP Responsive Element (CRE) binding protein 3 (AID 2282926)
Conditions: HepG2 CRE cis-reporter, Attagene multiplexed mRNA; actives raise or lower the signal
Outline: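 We dosed HepG2 cells bearing multiple cis-promoter reporter units for 24 h and measured reporter mRNA by RT-PCR with capillary electrophoresis detection. Bidirectional concentration-response fitting used DMSO as negative control.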

| Structure (SMILES) | outcome | AC50 |
| --- | --- | --- |
| CCn1c2ccccc2c2cc(N)ccc21 | inactive |  |
| COc1cccc(OC)c1 | inactive |  |
| CCC(=O)OCc1ccccc1 | inactive |  |
| O=[N+]([O-])c1ccc(C=Cc2ccc([N+](=O)[O-])cc2S(=O)(=O)O)c(S(=O)(=O)O)c1 | inactive |  |
| CC(C)C1CCC(O)CC1 (centres undefined) | inactive |  |
| CC(=O)O[C@H](CC(=O)[O-])C[N+](C)(C)C | inactive |  |
| C=C(C)C(=O)OCCOC(=O)CC(C)=O | inactive |  |
| O=C=NC1CCC(CC2CCC(N=C=O)CC2)CC1 (centres undefined) |  | 28.4 µM (active) |
| O=c1cc(-c2ccccc2)oc2cc(O)cc(O)c12 | inactive |  |
| O=c1[nH]nnc2ccccc12 | inactive |  |
| OCCOc1cccc(OCCO)c1 | inactive |  |

Target: CCAAT/enhancer-binding protein beta (Homo sapiens) (UniProt P17676)
Assay: ATG_C_EBP_CIS: Attagene CIS-FACTORIAL HepG2 Assay for human CCAAT/Enhancer Binding Protein (C/EBP) beta (AID 2282927)
Conditions: HepG2 Attagene cis-factorial transcription factor reporter; actives raise or lower the signal
Outline: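 HepG2 transiently transfected with multiplexed reporter units under cis-regulatory promoters reporting endogenous C/EBPb activity. After 24 h exposure, reporter mRNA assayed by RT-PCR, fluorescent labelling, HpaI digestion and capillary electrophoresis; bidirectional fitting versus DMSO.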

CCAAT/enhancer-binding protein beta (Homo sapiens), sequence (P17676 whole entry, looked up): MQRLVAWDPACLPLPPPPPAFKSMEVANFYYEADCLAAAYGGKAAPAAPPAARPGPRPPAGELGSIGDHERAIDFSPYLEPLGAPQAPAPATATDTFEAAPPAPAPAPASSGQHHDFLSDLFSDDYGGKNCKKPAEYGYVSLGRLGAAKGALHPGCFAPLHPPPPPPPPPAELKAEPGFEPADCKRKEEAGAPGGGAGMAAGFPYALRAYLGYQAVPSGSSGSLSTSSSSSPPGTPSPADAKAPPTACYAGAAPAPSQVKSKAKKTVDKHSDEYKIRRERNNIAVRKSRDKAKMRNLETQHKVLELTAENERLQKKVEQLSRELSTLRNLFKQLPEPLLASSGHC

| Structure (SMILES) | outcome | AC50 |
| --- | --- | --- |
| CO[Si](C)(OC)c1ccccc1 | inactive |  |
| COc1ccc(OC)c(OC)c1 | inactive |  |
| CN(C)CCOCCN(C)C | inactive |  |
| CCC/C=C/C=O | inactive |  |
| CC(=O)O[C@]1(C(C)=O)CC[C@H]2[C@@H]3C[C@H](C)C4=CC(=O)CC[C@]4(C)[C@H]3CC[C@@]21C | inactive |  |
| CCc1ccc(C=O)cc1 | inactive |  |
| O=C(O)c1cn(-c2ccc(F)cc2)c2cc(N3CCNCC3)c(F)cc2c1=O | inactive |  |
| c1ccc2c(c1)c1cccc3ccc4cccc2c4c31 | inactive |  |
| Cc1ccc(C=O)cc1 | inactive |  |
| Cc1cccc(C)c1[N+](=O)[O-] | inactive |  |
| COc1nc(C)nc(N)n1 | inactive |  |
| CCCCCCCCCCCCOCCO | inactive |  |
| Clc1sc(Cl)c(Cl)c1Cl | inactive |  |
| NC(N)=NC(=O)c1nc(Cl)c(N)nc1N | inactive |  |
| O=c1[nH]c(=O)n([C@H]2CCCO2)cc1F | inactive |  |
| CCC(O)CO (centres undefined) | inactive |  |
| CO[Si](CCCn1c(=O)n(CCC[Si](OC)(OC)OC)c(=O)n(CCC[Si](OC)(OC)OC)c1=O)(OC)OC | inactive |  |
| Nc1cc(N)cc(C(=O)O)c1 | inactive |  |
| CCCC(=O)OCCC(C)CCC=C(C)C (centres undefined) | inactive |  |

| Structure (SMILES) | outcome | AC50 |
| --- | --- | --- |
| O=C(O)c1cccc(C(F)(F)F)c1 | inactive |  |
| CC[Si](OC(C)=O)(OC(C)=O)OC(C)=O | inactive |  |
| O=S(=O)(O)NC1CCCCC1 | inactive |  |
| CCCCCCCCC=O | inactive |  |
| CCCCOCCOCCSC#N | inactive |  |
| CCCCCCCCCCCCSC | inactive |  |
| CN1[C@@H]2CC(OC(=O)[C@H](CO)c3ccccc3)C[C@H]1[C@@H]1O[C@@H]12 (some centres undefined) | inactive |  |
| O=C(O)C[C@H](O)C[C@H](O)/C=C/c1c(C2CC2)nc2ccccc2c1-c1ccc(F)cc1 | inactive |  |
| CCn1c2ccccc2c2cc(N)ccc21 | inactive |  |
| COc1cccc(OC)c1 | inactive |  |
| CCC(=O)OCc1ccccc1 | inactive |  |
| O=[N+]([O-])c1ccc(C=Cc2ccc([N+](=O)[O-])cc2S(=O)(=O)O)c(S(=O)(=O)O)c1 | inactive |  |
| CC(C)C1CCC(O)CC1 (centres undefined) | inactive |  |
| CC(=O)O[C@H](CC(=O)[O-])C[N+](C)(C)C | inactive |  |
| C=C(C)C(=O)OCCOC(=O)CC(C)=O | inactive |  |
| O=C=NC1CCC(CC2CCC(N=C=O)CC2)CC1 (centres undefined) |  | 65.1 µM (active) |
| O=c1cc(-c2ccccc2)oc2cc(O)cc(O)c12 | inactive |  |
| O=c1[nH]nnc2ccccc12 | inactive |  |
| OCCOc1cccc(OCCO)c1 | inactive |  |

From PubChem BioAssay (EPA / NIEHS)
